# Data published in PMC7862700, “An all-to-all approach to the identification of sequence-specific readers for epigenetic DNA modifications on cytosine”.
# Assays:
# Assay in all cases: DAPPL (digital affinity profiling via proximity ligation, sequencing); 10 mM Tris-HCl pH 7.5, 50 mM NaCl, 1 mM DTT, 4% glycerol, room temperature, 30 min; GST-TFs on glutathione beads, 16-mer random dsDNA library, 0.1% formaldehyde crosslink after washing; high values mean tight binding
# FLI1 = biological target: T1, FLI1 (Homo sapiens, UniProt Q01543 1-452); conditions: protein: recombinant; tags: N-terminal GST; dsDNA, one strand shown
# T1 sequence: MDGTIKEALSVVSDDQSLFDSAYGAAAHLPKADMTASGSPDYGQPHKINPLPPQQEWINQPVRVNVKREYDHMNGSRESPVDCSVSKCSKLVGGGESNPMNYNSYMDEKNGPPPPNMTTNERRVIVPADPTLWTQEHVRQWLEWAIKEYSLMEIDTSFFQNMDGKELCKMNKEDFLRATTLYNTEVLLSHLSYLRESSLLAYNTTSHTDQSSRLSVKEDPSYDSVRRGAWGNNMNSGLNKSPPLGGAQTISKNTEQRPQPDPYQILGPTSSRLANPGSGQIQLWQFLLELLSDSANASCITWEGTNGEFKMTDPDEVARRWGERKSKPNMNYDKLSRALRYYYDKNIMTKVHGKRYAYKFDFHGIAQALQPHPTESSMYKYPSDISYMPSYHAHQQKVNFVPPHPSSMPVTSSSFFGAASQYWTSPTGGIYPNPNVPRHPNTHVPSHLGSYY
# Procedure, shortened: (§1)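 Sequencing on an Illumina NextSeq500 followed washing, crosslinking with 0.1% formaldehyde, proximity ligation (BsaI/T4 ligase, 1 h, 37 °C) and PCR amplification of pools that had been incubated for 30 min at room temperature with 200 nmole of a random double-stranded 16-mer DNA library in Tris/NaCl/DTT/glycerol buffer. Each pool held DNA-barcoded human transcription factors, expressed in yeast as GST fusions and captured on glutathione beads, plus a tag-only sample. Binding signal is a hexamer's read frequency for a factor divided by its frequency in the tag-only sample.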
# ELK1 = biological target: T2, ELK1 (Homo sapiens, UniProt P19419 1-428); conditions: protein: recombinant; tags: N-terminal GST; dsDNA, one strand shown
# T2 sequence: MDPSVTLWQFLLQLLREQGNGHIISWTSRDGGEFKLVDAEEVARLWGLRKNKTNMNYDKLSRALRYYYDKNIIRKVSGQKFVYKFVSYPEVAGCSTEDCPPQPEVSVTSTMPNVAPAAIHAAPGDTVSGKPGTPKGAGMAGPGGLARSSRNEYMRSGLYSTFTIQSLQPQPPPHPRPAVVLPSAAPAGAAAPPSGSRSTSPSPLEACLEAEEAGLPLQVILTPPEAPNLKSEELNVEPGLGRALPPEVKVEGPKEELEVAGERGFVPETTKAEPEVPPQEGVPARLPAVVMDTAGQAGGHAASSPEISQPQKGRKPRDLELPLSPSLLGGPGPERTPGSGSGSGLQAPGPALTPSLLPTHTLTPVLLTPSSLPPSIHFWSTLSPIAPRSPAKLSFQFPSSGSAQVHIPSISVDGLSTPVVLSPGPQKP
# Procedure, shortened: as §1
# GABPA = biological target: T3, GABPA (Homo sapiens, UniProt Q06546 1-454); conditions: protein: recombinant; tags: N-terminal GST; dsDNA, one strand shown
# T3 sequence: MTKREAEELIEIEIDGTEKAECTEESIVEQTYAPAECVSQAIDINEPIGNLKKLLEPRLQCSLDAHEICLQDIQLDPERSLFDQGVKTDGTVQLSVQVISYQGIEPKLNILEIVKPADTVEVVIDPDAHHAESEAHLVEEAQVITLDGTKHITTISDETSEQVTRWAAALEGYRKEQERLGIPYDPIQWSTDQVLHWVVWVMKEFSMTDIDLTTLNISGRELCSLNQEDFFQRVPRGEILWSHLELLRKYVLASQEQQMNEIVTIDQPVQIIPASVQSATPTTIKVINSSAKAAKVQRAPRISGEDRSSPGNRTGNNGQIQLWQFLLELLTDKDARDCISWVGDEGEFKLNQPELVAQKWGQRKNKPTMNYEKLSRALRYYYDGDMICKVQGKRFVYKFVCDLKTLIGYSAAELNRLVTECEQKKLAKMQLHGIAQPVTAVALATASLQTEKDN
# Procedure, shortened: as §1
# ERG = biological target: T4, ERG (Homo sapiens, UniProt P11308 1-479); conditions: protein: recombinant; tags: N-terminal GST; dsDNA, one strand shown
# T4 sequence: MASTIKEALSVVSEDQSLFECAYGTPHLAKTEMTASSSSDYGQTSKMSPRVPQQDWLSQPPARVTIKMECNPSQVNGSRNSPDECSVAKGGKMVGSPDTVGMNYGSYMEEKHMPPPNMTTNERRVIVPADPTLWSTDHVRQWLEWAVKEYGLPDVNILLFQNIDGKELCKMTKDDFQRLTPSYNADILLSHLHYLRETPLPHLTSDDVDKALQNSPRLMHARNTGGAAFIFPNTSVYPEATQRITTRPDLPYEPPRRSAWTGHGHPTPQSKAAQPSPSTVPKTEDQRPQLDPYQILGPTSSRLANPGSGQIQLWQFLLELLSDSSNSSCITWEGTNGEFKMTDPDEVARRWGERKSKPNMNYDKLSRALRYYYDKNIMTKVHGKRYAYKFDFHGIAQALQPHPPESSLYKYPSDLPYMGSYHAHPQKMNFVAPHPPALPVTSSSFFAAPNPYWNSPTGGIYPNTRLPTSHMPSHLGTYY
# Procedure, shortened: as §1
# ELF1 = ELF1 (Homo sapiens, UniProt P32519 1-619); conditions: protein: recombinant; tags: N-terminal GST; dsDNA, one strand shown
# Procedure, shortened: as §1
# EHF = biological target: T5, EHF (Homo sapiens, UniProt Q9NZC4 1-300); conditions: protein: recombinant; tags: N-terminal GST; dsDNA, one strand shown
# T5 sequence: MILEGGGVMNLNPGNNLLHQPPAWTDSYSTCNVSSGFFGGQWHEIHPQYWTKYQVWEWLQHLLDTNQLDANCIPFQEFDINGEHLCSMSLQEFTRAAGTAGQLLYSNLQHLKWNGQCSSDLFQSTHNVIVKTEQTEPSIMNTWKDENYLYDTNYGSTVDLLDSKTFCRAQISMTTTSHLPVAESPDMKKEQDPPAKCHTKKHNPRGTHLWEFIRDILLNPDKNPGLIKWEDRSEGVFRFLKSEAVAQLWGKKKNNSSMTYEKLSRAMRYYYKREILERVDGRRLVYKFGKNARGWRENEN
# Procedure, shortened: as §1
# SPI1 = SPI1 (Homo sapiens, UniProt P17947 1-270); conditions: protein: recombinant; tags: N-terminal GST; dsDNA, one strand shown
# Procedure, shortened: as §1
# SPIB = SPIB (Homo sapiens, UniProt Q01892 1-262); conditions: protein: recombinant; tags: N-terminal GST; dsDNA, one strand shown
# Procedure, shortened: as §1
# ELK3 = biological target: T6, ELK3 (Homo sapiens, UniProt P41970 1-407); conditions: protein: recombinant; tags: N-terminal GST; dsDNA, one strand shown
# T6 sequence: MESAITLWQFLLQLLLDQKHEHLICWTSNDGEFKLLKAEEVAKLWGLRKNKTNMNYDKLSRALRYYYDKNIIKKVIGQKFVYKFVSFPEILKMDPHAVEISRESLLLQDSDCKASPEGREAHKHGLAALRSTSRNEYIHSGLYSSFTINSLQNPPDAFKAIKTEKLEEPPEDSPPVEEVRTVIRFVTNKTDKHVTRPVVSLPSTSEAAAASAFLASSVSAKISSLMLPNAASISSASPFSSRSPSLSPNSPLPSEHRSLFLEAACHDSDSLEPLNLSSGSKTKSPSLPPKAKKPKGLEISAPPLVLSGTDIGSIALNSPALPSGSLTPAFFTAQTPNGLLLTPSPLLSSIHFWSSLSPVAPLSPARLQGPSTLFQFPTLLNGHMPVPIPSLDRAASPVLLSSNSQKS
# Procedure, shortened: as §1
# FEV = biological target: T7, FEV (Homo sapiens, UniProt Q99581 1-238); conditions: protein: recombinant; tags: N-terminal GST; dsDNA, one strand shown
# T7 sequence: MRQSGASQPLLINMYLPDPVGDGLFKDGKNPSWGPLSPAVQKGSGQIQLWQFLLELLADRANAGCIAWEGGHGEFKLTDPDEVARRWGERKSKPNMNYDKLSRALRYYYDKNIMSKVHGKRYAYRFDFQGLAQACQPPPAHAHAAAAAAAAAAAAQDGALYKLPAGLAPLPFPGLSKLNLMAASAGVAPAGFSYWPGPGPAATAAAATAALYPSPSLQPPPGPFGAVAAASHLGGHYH
# Procedure, shortened: as §1
# ETV5 = ETV5 (Homo sapiens, UniProt P41161 1-510); conditions: protein: recombinant; tags: N-terminal GST; dsDNA, one strand shown
# Procedure, shortened: as §1
# HSF1 = HSF1 (Homo sapiens, UniProt Q00613 1-529); conditions: protein: recombinant; tags: N-terminal GST; chain copies: 3; dsDNA, one strand shown
# Procedure, shortened: as §1
# SPIC = biological target: T8, SPIC (Homo sapiens, UniProt Q8N5J4 1-248); conditions: protein: recombinant; tags: N-terminal GST; dsDNA, one strand shown
# T8 sequence: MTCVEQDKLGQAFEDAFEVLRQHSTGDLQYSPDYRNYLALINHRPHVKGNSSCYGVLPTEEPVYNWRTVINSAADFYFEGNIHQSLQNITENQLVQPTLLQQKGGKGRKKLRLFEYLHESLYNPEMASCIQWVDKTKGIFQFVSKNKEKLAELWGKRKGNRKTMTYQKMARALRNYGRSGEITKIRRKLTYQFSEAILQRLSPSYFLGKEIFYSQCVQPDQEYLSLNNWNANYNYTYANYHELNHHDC
# Procedure, shortened: as §1
# ELF4 = ELF4 (Homo sapiens, UniProt Q99607 1-663); conditions: protein: recombinant; tags: N-terminal GST; dsDNA, one strand shown
# Procedure, shortened: as §1
# ELK4 = biological target: T9, ELK4 (Homo sapiens, UniProt P28324-2 1-405); conditions: protein: recombinant; tags: N-terminal GST; dsDNA, one strand shown
# T9 sequence: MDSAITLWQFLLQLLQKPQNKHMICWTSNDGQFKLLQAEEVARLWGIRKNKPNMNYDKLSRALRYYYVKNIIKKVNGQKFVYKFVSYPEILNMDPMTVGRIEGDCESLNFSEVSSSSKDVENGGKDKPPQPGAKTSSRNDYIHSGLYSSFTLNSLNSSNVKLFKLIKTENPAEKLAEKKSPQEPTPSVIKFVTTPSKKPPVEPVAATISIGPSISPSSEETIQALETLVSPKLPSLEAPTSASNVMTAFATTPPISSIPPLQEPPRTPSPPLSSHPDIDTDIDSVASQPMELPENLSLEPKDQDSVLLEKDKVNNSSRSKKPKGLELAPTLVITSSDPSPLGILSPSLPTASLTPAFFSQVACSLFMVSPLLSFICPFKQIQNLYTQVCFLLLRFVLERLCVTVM
# Procedure, shortened: as §1
# ETV2 = biological target: T10, ETV2 (Homo sapiens, UniProt O00321 1-342); conditions: protein: recombinant; tags: N-terminal GST; dsDNA, one strand shown
# T10 sequence: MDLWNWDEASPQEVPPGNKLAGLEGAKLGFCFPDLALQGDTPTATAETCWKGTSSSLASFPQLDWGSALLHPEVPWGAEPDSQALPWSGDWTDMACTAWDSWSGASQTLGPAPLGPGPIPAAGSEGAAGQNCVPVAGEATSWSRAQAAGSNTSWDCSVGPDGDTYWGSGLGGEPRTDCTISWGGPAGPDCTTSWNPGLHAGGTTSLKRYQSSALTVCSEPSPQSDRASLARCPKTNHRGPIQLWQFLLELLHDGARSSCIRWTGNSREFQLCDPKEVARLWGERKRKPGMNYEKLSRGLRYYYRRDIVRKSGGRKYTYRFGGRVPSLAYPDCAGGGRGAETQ
# Procedure, shortened: as §1
# ELF3 = biological target: T11, ELF3 (Homo sapiens, UniProt P78545 1-371); conditions: protein: recombinant; tags: N-terminal GST; dsDNA, one strand shown
# T11 sequence: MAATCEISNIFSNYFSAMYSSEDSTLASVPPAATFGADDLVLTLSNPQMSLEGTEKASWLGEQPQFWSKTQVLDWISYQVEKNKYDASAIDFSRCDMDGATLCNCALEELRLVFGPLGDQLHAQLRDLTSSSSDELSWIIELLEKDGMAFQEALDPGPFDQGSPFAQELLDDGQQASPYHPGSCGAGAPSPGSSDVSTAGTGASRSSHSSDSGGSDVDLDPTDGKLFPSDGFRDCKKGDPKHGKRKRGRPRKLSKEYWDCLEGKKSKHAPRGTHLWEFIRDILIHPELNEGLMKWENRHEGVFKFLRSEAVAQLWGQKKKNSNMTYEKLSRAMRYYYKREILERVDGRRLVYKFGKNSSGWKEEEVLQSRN
# Procedure, shortened: as §1
# CRX = CRX (Homo sapiens, UniProt O43186 1-299); conditions: protein: recombinant; tags: N-terminal GST; dsDNA, one strand shown
# Procedure, shortened: as §1
# ETV1 = ETV1 (Homo sapiens, UniProt P50549 1-477); conditions: protein: recombinant; tags: N-terminal GST; dsDNA, one strand shown
# Procedure, shortened: as §1
# Sequence of CRX (O43186 whole entry): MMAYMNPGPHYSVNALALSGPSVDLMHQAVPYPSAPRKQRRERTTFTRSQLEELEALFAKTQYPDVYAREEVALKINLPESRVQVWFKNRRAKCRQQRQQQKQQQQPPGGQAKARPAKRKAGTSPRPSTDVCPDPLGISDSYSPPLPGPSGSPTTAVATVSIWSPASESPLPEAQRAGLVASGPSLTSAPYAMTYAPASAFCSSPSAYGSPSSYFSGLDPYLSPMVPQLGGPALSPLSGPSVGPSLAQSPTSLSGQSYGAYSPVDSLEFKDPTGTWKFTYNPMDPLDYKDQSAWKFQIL
# Sequence of ELF4 (Q99607 whole entry): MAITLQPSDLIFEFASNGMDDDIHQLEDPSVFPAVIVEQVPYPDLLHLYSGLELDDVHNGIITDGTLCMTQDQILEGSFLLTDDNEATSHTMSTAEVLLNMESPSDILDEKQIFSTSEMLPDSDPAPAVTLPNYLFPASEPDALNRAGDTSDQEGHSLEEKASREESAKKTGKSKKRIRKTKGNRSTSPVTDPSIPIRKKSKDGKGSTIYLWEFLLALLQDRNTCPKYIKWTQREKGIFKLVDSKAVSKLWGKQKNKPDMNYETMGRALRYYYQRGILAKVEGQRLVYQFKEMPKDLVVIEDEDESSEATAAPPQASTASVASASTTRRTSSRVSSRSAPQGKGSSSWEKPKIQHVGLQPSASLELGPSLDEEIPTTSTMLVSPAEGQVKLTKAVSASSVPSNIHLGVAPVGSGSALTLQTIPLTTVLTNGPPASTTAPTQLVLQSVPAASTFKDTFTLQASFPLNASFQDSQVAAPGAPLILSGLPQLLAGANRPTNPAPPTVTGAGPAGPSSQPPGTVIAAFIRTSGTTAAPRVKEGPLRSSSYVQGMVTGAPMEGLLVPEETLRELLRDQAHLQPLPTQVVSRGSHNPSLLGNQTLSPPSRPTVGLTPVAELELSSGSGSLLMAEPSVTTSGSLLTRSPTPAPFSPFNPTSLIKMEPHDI
# Sequence of HSF1 (Q00613 whole entry): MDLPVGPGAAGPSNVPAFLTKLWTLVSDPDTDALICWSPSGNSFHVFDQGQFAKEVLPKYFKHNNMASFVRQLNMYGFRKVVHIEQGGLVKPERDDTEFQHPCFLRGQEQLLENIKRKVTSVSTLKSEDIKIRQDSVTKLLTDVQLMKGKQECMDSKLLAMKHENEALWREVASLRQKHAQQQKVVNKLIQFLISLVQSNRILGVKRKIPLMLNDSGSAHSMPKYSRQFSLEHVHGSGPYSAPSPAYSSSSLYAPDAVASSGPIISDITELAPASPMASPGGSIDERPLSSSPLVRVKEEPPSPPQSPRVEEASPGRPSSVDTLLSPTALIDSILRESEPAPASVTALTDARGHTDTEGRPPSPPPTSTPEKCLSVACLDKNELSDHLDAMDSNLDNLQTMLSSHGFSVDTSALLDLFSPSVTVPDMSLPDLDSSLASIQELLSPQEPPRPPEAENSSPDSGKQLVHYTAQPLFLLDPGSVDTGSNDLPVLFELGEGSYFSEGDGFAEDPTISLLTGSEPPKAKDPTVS
# Sequence of ETV1 (P50549 whole entry): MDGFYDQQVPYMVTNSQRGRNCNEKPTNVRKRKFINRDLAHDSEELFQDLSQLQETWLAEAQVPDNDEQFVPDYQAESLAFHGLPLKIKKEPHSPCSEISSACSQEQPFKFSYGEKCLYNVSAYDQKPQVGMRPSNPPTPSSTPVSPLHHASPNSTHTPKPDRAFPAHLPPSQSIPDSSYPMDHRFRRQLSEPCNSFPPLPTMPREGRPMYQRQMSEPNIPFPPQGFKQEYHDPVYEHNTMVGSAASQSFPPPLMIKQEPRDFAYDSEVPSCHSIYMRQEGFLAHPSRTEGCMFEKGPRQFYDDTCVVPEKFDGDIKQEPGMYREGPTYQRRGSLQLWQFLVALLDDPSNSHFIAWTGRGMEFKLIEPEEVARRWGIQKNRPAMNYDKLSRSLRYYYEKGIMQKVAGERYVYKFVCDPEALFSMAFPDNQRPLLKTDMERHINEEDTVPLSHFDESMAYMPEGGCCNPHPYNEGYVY
# Sequence of ETV5 (P41161 whole entry): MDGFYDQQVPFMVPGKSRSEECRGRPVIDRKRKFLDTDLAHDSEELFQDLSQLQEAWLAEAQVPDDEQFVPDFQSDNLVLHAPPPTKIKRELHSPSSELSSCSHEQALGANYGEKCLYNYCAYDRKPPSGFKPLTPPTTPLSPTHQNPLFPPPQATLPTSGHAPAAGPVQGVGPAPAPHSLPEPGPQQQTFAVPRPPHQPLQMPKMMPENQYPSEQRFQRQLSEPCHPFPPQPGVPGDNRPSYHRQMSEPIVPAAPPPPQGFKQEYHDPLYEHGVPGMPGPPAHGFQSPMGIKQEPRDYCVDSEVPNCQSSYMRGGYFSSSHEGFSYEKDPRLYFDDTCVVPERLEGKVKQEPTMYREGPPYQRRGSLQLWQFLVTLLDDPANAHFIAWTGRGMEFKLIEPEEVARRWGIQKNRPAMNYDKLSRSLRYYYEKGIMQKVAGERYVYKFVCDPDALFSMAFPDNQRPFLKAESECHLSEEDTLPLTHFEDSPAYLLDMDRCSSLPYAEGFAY
# Sequence of SPIB (Q01892 whole entry): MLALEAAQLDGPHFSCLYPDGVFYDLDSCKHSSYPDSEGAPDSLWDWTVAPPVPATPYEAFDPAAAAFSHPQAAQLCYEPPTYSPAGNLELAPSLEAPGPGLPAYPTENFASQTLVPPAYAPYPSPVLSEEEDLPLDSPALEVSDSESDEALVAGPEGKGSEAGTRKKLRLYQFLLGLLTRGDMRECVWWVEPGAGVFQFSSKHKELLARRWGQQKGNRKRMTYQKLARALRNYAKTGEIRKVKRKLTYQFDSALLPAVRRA
# Sequence of ELF1 (P32519 whole entry): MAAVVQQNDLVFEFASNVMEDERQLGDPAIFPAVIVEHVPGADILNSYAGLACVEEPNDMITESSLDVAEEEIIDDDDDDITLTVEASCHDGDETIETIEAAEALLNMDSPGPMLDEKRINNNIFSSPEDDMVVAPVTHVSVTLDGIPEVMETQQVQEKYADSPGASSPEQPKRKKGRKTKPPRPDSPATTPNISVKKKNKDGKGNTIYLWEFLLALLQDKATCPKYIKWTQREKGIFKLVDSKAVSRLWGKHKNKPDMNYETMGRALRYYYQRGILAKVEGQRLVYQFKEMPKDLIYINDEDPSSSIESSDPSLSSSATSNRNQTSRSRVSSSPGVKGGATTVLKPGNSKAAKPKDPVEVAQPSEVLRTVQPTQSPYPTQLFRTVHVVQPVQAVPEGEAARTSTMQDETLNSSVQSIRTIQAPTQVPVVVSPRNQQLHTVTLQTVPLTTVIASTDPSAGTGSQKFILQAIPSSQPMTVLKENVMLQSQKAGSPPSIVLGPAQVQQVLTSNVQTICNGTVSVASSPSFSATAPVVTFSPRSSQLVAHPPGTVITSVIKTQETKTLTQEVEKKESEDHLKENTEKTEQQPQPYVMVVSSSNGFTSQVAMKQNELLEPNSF
sequence,measurement,setting,value
TCGTTT,binding signal,FLI1,"1.13 fold enrichment (6-mer frequency, TF over GST control)"
same,binding signal,ELK1,"1.21 fold enrichment (6-mer frequency, TF over GST control)"
same,binding signal,GABPA,"1.28 fold enrichment (6-mer frequency, TF over GST control)"
same,binding signal,ERG,"1.15 fold enrichment (6-mer frequency, TF over GST control)"
same,binding signal,ELF1,"1.15 fold enrichment (6-mer frequency, TF over GST control)"
same,binding signal,EHF,"1.22 fold enrichment (6-mer frequency, TF over GST control)"
same,binding signal,SPI1,"1.2 fold enrichment (6-mer frequency, TF over GST control)"
same,binding signal,SPIB,"1.18 fold enrichment (6-mer frequency, TF over GST control)"
same,binding signal,ELK3,"1.05 fold enrichment (6-mer frequency, TF over GST control)"
same,binding signal,FEV,"1.14 fold enrichment (6-mer frequency, TF over GST control)"
same,binding signal,ETV5,"1.09 fold enrichment (6-mer frequency, TF over GST control)"
same,binding signal,HSF1,"1.02 fold enrichment (6-mer frequency, TF over GST control)"
same,binding signal,SPIC,"1.15 fold enrichment (6-mer frequency, TF over GST control)"
same,binding signal,ELF4,"1.17 fold enrichment (6-mer frequency, TF over GST control)"
same,binding signal,ELK4,"1.24 fold enrichment (6-mer frequency, TF over GST control)"
same,binding signal,ETV2,"1.3 fold enrichment (6-mer frequency, TF over GST control)"
same,binding signal,ELF3,"1.27 fold enrichment (6-mer frequency, TF over GST control)"
same,binding signal,CRX,"1.08 fold enrichment (6-mer frequency, TF over GST control)"
same,binding signal,ETV1,"1.18 fold enrichment (6-mer frequency, TF over GST control)"
